Screening data as filed in PubChem BioAssay.
Compounds with a hit are over-represented: about 6.6% of the library has one in this group of screens.
KB-3-1 cytotox: kills parental KB-3-1 adenocarcinoma cells; AID 1347075; Potency, µM (titrated, usually from 46.1 µM), usual class: cytotoxic; KB-3-1 viability, CellTiter-Glo ATP luminescence, 72 h; hit rate 1.4% among 400,000; also: nearly all actives have a fitted effect of over 60% in size
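Multi-concentration cytotoxicity screen in KB-3-1 cells grown in DMEM lacking phenol red with 10% FBS. After 72 h at 37 °C with compound, ATP-dependent luminescence was recorded.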
SW480 rerep: DNA re-replication induction in SW480 cells. hit rate 1.8% among 340,000. SW480 DNA re-replication, Hoechst DNA content imaging, 48 h. Potency, µM (top dose mostly 46.1 µM), hits mostly activators. AID 624297; also: nearly all actives have a fitted effect of over 55% in size
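Image-based DNA-content assay: after two days of treatment, nuclei were labelled with the DNA dye Hoechst and imaged, and hits were compounds raising the count of nuclei showing high fluorescence intensity.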
KB-V1 MDR tox: KB-V1 MDR subline cytotoxicity. KB-V1 MDR cells viability, CellTiter-Glo, 72 h. Potency, µM (series often up to 46.1 µM), usual class: cytotoxic. hit rate 3.4% among 400,000; also: nearly all actives have a fitted effect of over 60% in size
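Cytotoxicity toward P-gp-expressing KB-V1 cells was determined as loss of CellTiter-Glo luminescence after 72 h at 37 degrees C. Compounds were tested in quantitative HTS format across a concentration range, with curves fitted to normalized data.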
RGS4 inh: inhibitors of human regulator of G protein signaling 4; P49798; Transcreener GDP fluorescence polarization, RGS4-accelerated GTP hydrolysis; Potency, µM (doses to about 114 µM), usual class: inhibitors; hit rate 0.039% among 390,000; also: nearly all actives have a fitted effect of over 75% in size
Target sequence (P49798 whole entry, looked up): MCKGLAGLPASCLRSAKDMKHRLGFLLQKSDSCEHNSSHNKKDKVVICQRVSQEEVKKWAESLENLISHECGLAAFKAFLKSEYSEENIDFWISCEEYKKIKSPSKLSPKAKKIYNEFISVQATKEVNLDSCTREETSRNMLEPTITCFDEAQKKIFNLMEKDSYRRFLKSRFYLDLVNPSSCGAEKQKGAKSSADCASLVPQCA
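MLSMR compounds (23 nl, pin-transferred) preincubated 10 min at room temperature with a 500nM (2x) first reagent, then RGS4 at 900nM (2x) plus Transcreener GDP mix added; fluorescence polarization (620/688 nm) read before and after 90 min at 30 °C.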
PTAP TSG101 blk: blocks PTAP/TSG101 interaction to inhibit HIV-1 budding | Q99816 | Fluorescence polarization, FITC-PTAP peptide / Tsg101 binding | Potency, µM (series often up to 115 µM), actives largely listed as inhibitors | 340,000 tested, under 10 active | AID 493005; active = well fitted inhibition curve with a large enough effect in the main read-out, with a control signal flat, not every such curve was filed as active; inconclusive = small, poorly fitted or top-dose-only effect, or effect the other way, or a change in a side signal; inactive = no such curve, though single readings can be large or run the other way
Target sequence (Q99816 whole entry, looked up): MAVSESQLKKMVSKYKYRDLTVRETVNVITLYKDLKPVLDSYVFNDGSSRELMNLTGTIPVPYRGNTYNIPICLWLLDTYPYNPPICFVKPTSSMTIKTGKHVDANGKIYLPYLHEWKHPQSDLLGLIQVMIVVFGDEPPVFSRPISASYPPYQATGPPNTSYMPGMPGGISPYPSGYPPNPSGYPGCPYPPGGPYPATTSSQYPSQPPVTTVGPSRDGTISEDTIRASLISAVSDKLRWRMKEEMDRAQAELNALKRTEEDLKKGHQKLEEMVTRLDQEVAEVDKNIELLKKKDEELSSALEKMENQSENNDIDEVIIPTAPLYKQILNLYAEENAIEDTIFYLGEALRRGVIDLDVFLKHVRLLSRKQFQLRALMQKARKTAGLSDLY
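Fluorescence polarization binding of Tsg101 binding domain (10 uM final) to FITC-labeled PTAP peptide (50 nM final) in HEPES pH 7.5 buffer with NaCl, Tween 20, EDTA, TCEP. Compounds added before peptide; binding 20 min at RT.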
MCF10A rereplic: inducers of DNA re-replication in MCF 10A breast cells; MCF 10A DNA re-replication, Hoechst nuclear intensity, 48 h; Potency, µM (titrated, usually from 46.1 µM), hits mostly activators; hit rate 2.9% among 350,000; AID 624296; also: nearly all actives have a fitted effect of over 50% in size
Numbers stand for hits; 0 = inactive; ? = inconclusive; - = no result shown; ! = repeats disagree; [ ] = dose if it differs, or a comment. Unless noted, calls follow the shape of the dose curve; as a rule, active = well fitted curve in the direction sought with a large enough effect; inconclusive = small, poorly fitted or top-dose-only effect, or another doubt; inactive = no such curve, though single readings can be large; an effect the other way counts as inactive or inconclusive.

SMILES	KB-3-1 cytotox	SW480 rerep	KB-V1 MDR tox	RGS4 inh	PTAP TSG101 blk	MCF10A rereplic
Cc1ccc(C)c(NC(=O)Cn2c(=O)n(Cc3ccc4c(c3)OCO4)c(=O)c3ccccc32)c1	0	-	0	0	-	-
COc1ccccc1NC(=O)CSc1nnc(-c2ccccc2C)o1	0	-	0	0	-	-
CCCc1nn2c(=O)cc(COC(=O)c3ccc(NC(=O)c4cccs4)cc3)nc2s1	-	-	-	0	-	-
Cn1ncc2c(N3CCN(c4ccc(Cl)c(Cl)c4)CC3)ncnc21	0	0	2.3µM	0	0	0
COc1ccc2cc(C(=O)C3CCCN(C(=O)c4ccnn4C)C3)ccc2c1 (stereo unspecified)	0	?	16µM	0	0	?
CCOc1ccc(C(C)NC(=O)c2ccccc2F)cc1 (stereo unspecified)	0	0	16µM	0	0	0
COc1ccccc1NS(=O)(=O)c1cc(NC(=O)c2ccccc2C)ccc1N1CCOCC1	0	0	8.2µM	0	0	0
Cc1noc(C)c1-c1ccc2nc[nH]c(=O)c2c1	13µM	0[9.22 µM]	?	0	0	0
O=C1/C(=C/Nc2ccc3c(c2)OCO3)CCc2ccccc21	?	?	23.1µM	?	0	?
COC(=O)c1sccc1NC(=O)Cc1ccc(OC)cc1	0	-	?	0	0	0
COc1cccc(Cn2c(=O)c3ccccc3n3nc(C)cc23)c1	?	0	20.6µM	0	0	?
O=S1(=O)N=C(Oc2ccccc2Br)c2ccccc21	0	-	0	-	-	-
Cc1ccc(S(=O)(=O)Nc2cc(Br)cc3cccnc23)cc1	-	-	-	0	-	-
Cc1cc2nc(/C(C#N)=C/c3ccncc3)[nH]c2cc1C	0	13µM	0	0[11.4 µM]	0	23µM
CC(=O)O[C@H]1C(=O)[C@]2(C)[C@H]([C@H](OC(=O)c3ccccc3)[C@]3(O)C[C@H](OC(=O)[C@H](O)[C@@H](NC(=O)c4ccccc4)c4ccccc4)C(C)=C1C3(C)C)[C@]1(OC(C)=O)CO[C@@H]1C[C@@H]2O	0.164µM	?	18.4µM	0	0	0
COc1cccc(CN(C)C(=O)C(CCSC)NS(=O)(=O)c2ccc3c(c2)OCCO3)c1OC (stereo unspecified)	0	0	14.6µM	0	0	?
Cc1noc(C)c1COC(=O)c1csc2c1CCC(C)C2 (stereo unspecified)	0	0	21µM	0	0	?
Clc1nccc2c1ccc1ccccc12	0	-	0	0	-	-
CC(C)C(NC(=O)OCc1ccccc1)C(=O)OCC(=O)N1CCCCC1 (stereo unspecified)	0	0	?	0	0	0
C/C=C1\COC(C(=O)NCCN2CCOCC2)(C(F)(F)F)C=C1C=C1CCCCC1 (stereo unspecified)	-	-	-	0	-	-
CC(C)(C)C(=O)CSc1n[nH]c(-c2ccccc2)n1	0	-	0	-	-	-
C1=CN2CC=Cc3cc(/C=C/c4ccnc5ccccc45)cc(c32)C1	0	-	0	-	-	-
CCC(C)NC(=O)CCc1c(C)nc2cc(-c3ccc(OC)cc3OC)nn2c1C (stereo unspecified)	0	-	0	0	-	-
O=C1C2C3C=CC(C4CC34)C2C(=O)N1/N=C/c1ccc([N+](=O)[O-])o1 (stereo unspecified)	16µM	10µM	?	0	0	3.3µM
CC(OC(=O)c1ccc(NC(=O)CC#N)cc1)C(=O)NC(c1ccccc1)c1ccccc1 (stereo unspecified)	0	0	0	0	0	0
SMILES	KB-3-1 cytotox	SW480 rerep	KB-V1 MDR tox	RGS4 inh	PTAP TSG101 blk	MCF10A rereplic
Cc1c(C)n(Cc2ccccc2)c2ccc(C(=O)NCC(C)c3ccccc3)cc12 (stereo unspecified)	0	-	0	0	-	-
Cc1c(O)ccc2c(CN(C)Cc3ccccc3)cc(=O)oc12	0	18.4µM	0	0	0	0
CCOC(=O)/C=c1/s/c(=C/c2ccc3cc(OC)ccc3c2)c(=O)n1CC(=O)NCc1ccc2c(c1)OCO2	?	?	0	0	?	1.46µM
O=[N+]([O-])c1ccccc1S(=O)(=O)N1CCN(c2nc(-c3ccccc3)nc3ccccc23)CC1	-	-	-	0	-	-
COc1ccc(/C=N/NC(=O)c2[nH]c3ccc(Br)cc3c2-c2ccccc2)cc1	0.82µM	1.2µM	1µM	0	0	0.21µM
O=C(C1COc2ccccc2O1)N1CCN(c2nc3ccc(F)cc3s2)CC1 (stereo unspecified)	-	-	-	0	-	-
Cc1cc(C)cc(NC(=O)/C=C/c2ccc([N+](=O)[O-])s2)c1	6.5µM	?	?	0	0	4.1µM
O=C1C(=O)N(C2CCN(C(=O)c3cccc(Cl)c3)CC2)CCN1Cc1ccc(F)cc1	0	-	0	0	-	-
COc1nc(N/N=C/c2ccc(-c3ccccc3[N+](=O)[O-])o2)nc(N2CCOCC2)n1	?	?	?	0	0	10µM
COc1cc(NS(=O)(=O)c2ccc(OC)c(C)c2C)c(OC)cc1Cl	3.3µM	5.6µM	0	0	0	?
COc1cccc(-c2ccc3c(N)c(C(=O)NCc4ccc(Cl)cc4)sc3n2)c1	0	-	0	0	-	-
O=C(NC1CCCCC1)c1sc(=S)n2c1[nH]c(=O)c1ccccc12	?	0	20.6µM	?	0	?
COc1ccc(C(CNC(=O)c2cc3ccccc3cc2OC)N2CCCC2)cc1 (stereo unspecified)	0	0	4.6µM	0	0	0
CC(=O)N1CCCc2cc(S(=O)(=O)N(C)CC(=O)Nc3cccc(C)c3C)ccc21	0	-	0	0	-	-
C=CCn1c(N2CCCCCC2)nc2c1c(=O)n(C)c(=O)n2C	0	0	16µM	0	0	0
COc1ccc(C=C2SC(=O)NC2=O)cc1OC	0	0	0	0	0	0
CCOC(=O)c1sc(NC(=O)CSc2ncn(-c3ccccc3)n2)nc1C	0	0	0	0	0	0
C/C(CC(=O)Nc1cc(C)ccn1)=N\NC(=O)c1cccc(C)c1O	?	12µM	?	?	0	?
O=C(CSc1nnc(SCc2cccc3ccccc23)s1)c1ccc2c(c1)OCO2	0	0	18.4µM	0	0	0
C=CCn1c(N)c(C(=O)OC(C)CC)c2nc3ccccc3nc21 (stereo unspecified)	0	0	8.2µM	0	0	0
COc1ccc(C(=O)N(Cc2ccccc2)Cc2ccc(OC)c(COc3ccc(NC(C)=O)cc3)c2)cc1	-	-	-	0	-	-
COc1ccc2c(C)cc(=O)oc2c1	0	?	0	0	0	0
Cc1ccc(C)c(N2CCN(C(=O)c3cc4c(=O)n(Cc5ccccc5)ccc4nc3C)CC2)c1	0	-	0	0	-	-
CN1CCN(C(=O)Nc2cccc(-c3ccccc3)c2)CC1	0	16µM	0	0	0	?
CCc1ccc2ncc3c(-c4ccc(F)cc4)nn(CC(=O)NC4CCCCC4)c3c2c1	-	-	-	0	-	-
